From PubChem BioAssay AID2284183 (EPA ToxCast)
Activity calls are given as the source filed them. Rule for the calls: active = hit-call score of the fitted dose curve at least 0.9, where 1 is the maximum; inactive = score below 0.9.

biological target: human Tachykinin Receptor NK2 Agonism, TACR2 (gene 6865) (UniProt P21452); test: ERF_TW_GPCR_hTACR2: Eurofins (ERF) G Protein-Coupled Receptor (GPCR) Radioligand Binding LeadHunter Assay for human Tachykinin Receptor NK2 Agonism
Description: ERF_TW_GPCR_hTACR2 is a biochemical, single-readout assay that uses extracted gene-proteins in a cell-free assay. Measurements were taken 1.5 hour after chemical dosing in a 96-well plate. See NK2 Human Tachykinin GPCR Binding (Antagonist Radioligand) Assay, Panlabs.ERF_TW_GPCR_hTACR2 is an assay component calculated from the ERF_TW_GPCR_hTACR2 assay. It is designed to measure radioligand binding using a type of binding reporter as detected by scintillation counting with radiometry technology.Data from the assay component ERF_TW_GPCR_hTACR2 was analyzed at the assay endpoint, ERF_TW_GPCR_hTACR2, in the positive analysis fitting direction relative to DMSO as the negative control and baseline of activity. Using a type of binding reporter, loss-of-signal activity can be used to understand changes in radioligand binding as they relate to gene TACR2. To generalize the intended target to other relatable targets, this assay endpoint is annotated to the gpcr intended target family, where the subfamily is tachykinin.
Human recombinant neurokinin NK2 receptor expressed in CHO-hNK2 cells are used to prepare membranes in modified HEPES buffer pH 7.4. A 5 ug aliquot of membrane is incubated with 0.02 nM [125I]-Neurokinin A for 120 minutes at 25C. […] Membranes are filtered and washed, the filters are then counted to determine [125I]-Neurokinin A specifically bound. […]

human Tachykinin Receptor NK2 Agonism, TACR2 (gene 6865), sequence (P21452 whole entry, looked up): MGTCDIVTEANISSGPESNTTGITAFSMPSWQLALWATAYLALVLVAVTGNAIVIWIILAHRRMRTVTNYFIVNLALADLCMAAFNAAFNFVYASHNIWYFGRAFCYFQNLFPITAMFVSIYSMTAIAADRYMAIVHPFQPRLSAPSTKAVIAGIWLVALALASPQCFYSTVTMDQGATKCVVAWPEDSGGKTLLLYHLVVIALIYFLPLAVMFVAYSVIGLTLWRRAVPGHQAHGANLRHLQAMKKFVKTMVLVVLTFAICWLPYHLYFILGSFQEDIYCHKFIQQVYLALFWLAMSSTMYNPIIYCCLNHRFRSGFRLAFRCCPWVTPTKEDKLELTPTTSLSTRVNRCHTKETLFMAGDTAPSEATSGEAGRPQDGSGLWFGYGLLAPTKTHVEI

| Compound | AC50 |
| --- | --- |
| O=C(/C=C/c1ccc(O)cc1)CC(=O)/C=C/c1ccc(O)cc1 | 1.08 µM (active) |
